Results: PubChem BioAssay
Activity calls are given as the source filed them. Unless noted, no rule for the calls is given here.

Assays:
[1] = A549 cell viability effects, profiling panel, calcein-AM fluorescence, 48 h, basal (AID 1162); conditions: higher = more signal; also: test concentration not given here
[2] = adipocyte viability effects, profiling panel, cell-based, 3T3-L1 adipocytes, calcein-AM fluorescence, 48 h, basal (AID 1163); conditions: 3T3-L1 adipocytes viability, higher = more signal; also: test concentration not given here
[3] = HepG2 cell viability effects, profiling panel, calcein-AM fluorescence, 48 h, basal (AID 1164); conditions: higher = more signal; also: test concentration not given here
[4] = MM1S cell viability effects, profiling panel, calcein-AM fluorescence, 48 h, basal (AID 1165); conditions: higher = more signal;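 also: viability of MM1S multiple myeloma cells under basal unstimulated conditions; test concentration not given here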
[5] = basal RPMI8226 viability, no added stimulus, profiling panel, cell-based, calcein-AM fluorescence, 48 h, PK04 Diversity Set (AID 1166); conditions: RPMI8226 myeloma viability, higher = more signal;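 also: cells grown under basal conditions without added stimulus; test concentration not given here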
[6] = basal HepG2 mitochondrial membrane potential changes, profiling panel, cell-based, JC-1 fluorescence, 24 h, 100 nL compound (AID 1167); conditions: higher = more signal; also: test concentration not given here
[7] = basal 3T3-L1 adipocyte mitochondrial potential changes, profiling panel, cell-based, JC-1 fluorescence, 3T3-L1 adipocytes, 24 h, 100 nL compound (AID 1168); conditions: JC-1 mitochondrial fluorescence, higher = more signal, called active from +8 up or from −8 down; also: test concentration not given here
[8] = basal RPMI8226 mitochondrial membrane potential changes, profiling panel, cell-based, JC-1 fluorescence, 24 h, 100 nL compound (AID 1169); conditions: RPMI8226 myeloma, JC-1 mitochondrial potential fluorescence, higher = more signal; also: test concentration not given here
[9] = basal MM1S mitochondrial membrane potential changes, profiling panel, cell-based, JC-1 fluorescence, 24 h, 100 nL compound (AID 1170); conditions: higher = more signal; also: test concentration not given here
[10] = A549 lung cancer cell viability effects, profiling panel, resazurin fluorescence, 24 h, PK04 Diversity Set (AID 1171); conditions: higher = more signal, called active from +8 up or from −8 down; also: test concentration not given here
[11] = HepG2 liver cancer cell viability effects, profiling panel, resazurin fluorescence, 24 h, PK04 Diversity Set (AID 1172); conditions: higher = more signal; also: test concentration not given here
[12] = basal S. cerevisiae growth modulation, no modifier, primary screen, OD600, strain BY4716, 24 h, basal condition (AID 1173); conditions: OD600, 24 h, higher = more signal, called active from +8 up or from −8 down
[13] = MM1S myeloma cell viability, profiling panel, resazurin fluorescence, basal, 24 h, PK04 Diversity Set (AID 1174); conditions: higher = more signal, called active from +8 up or from −8 down;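 also: MM1S multiple myeloma cell line; test concentration not given here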
[14] = target: Dihydroorotate dehydrogenase (quinone), mitochondrial (Plasmodium falciparum (isolate 3D7)) (UniProt Q08210); assay: PfDHODH enzyme inhibitors, primary screen, biochemical, C-terminal His tag, absorbance 600 nm (AID 1175); conditions: DCIP absorbance 600 nm, higher = more signal, called active from +8 up or from −8 down;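 also: recombinant parasite enzyme with a five histidine tag at its C terminus; test concentration not given here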
Sequence of Dihydroorotate dehydrogenase (quinone), mitochondrial (Plasmodium falciparum (isolate 3D7)) (Q08210 whole entry, looked up): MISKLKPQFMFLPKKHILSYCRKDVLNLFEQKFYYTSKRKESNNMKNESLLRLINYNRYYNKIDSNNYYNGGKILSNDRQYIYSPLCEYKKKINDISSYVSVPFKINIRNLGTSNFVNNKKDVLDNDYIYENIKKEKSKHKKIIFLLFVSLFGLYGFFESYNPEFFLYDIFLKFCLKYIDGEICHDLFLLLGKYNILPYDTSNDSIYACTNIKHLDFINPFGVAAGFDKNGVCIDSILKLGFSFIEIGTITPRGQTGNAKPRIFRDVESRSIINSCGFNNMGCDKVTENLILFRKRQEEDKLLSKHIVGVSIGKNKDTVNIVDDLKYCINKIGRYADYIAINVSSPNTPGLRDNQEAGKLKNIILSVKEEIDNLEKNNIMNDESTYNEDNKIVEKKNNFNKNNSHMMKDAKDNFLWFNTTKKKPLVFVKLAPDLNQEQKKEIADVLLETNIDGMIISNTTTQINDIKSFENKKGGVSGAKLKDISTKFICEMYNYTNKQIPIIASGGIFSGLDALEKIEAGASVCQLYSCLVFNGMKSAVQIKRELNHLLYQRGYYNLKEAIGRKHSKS

[15] = P. aeruginosa biofilm formation inhibitors, primary screen, strain PAO1, LB-PBS medium, absorbance 600 nm (AID 1176); also: test concentration not given here; conditions: P. aeruginosa PAO1 growth/biofilm, A600, 12 h; higher = more signal
[16] = S. cerevisiae RM11-1a growth modifiers, primary screen, strain RM11-1a, OD600, basal, 24 h (AID 1177); conditions: OD600, 24 h, higher = more signal, called active from +8 up or from −8 down;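 also: cultures grown under basal conditions with no added stressor; test concentration not given here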
[17] = E. coli acrAB mutant growth effects, primary screen, E. coli filamentation inducers, strain DRC39, OD650, 24 h (AID 1178); conditions: higher = more signal, called active from +8 up or from −8 down;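 also: growth measured as culture turbidity by optical density at 650 nm; test concentration not given here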
[18] = E. coli acrAB mutant growth effects, primary screen, E. coli filamentation inducers, strain DRC39, OD650, 48 h (AID 1179);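 also: screen aims at cell division blockers that make cells filament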; conditions: E. coli DRC39 delta-acrAB growth, higher = more signal, called active from +8 up or from −8 down
[19] = RPMI8226 myeloma cell viability, profiling panel, resazurin fluorescence, basal, 24 h, PK04 Diversity Set (AID 1180); conditions: higher = more signal;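 also: RPMI8826 multiple myeloma cell line at 5000 cells per well; test concentration not given here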
[20] = target: E3 ubiquitin-protein ligase XIAP (Homo sapiens) (UniProt P98170); assay: XIAP binders, primary screen, biophysical, small-molecule microarray, fluorescence 635 nm (AID 1181); conditions: small-molecule microarray binding, higher = more signal;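 also: score merges 667 nm emission and signal to noise over triplicate slides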
Sequence of E3 ubiquitin-protein ligase XIAP (Homo sapiens) (P98170 whole entry, looked up): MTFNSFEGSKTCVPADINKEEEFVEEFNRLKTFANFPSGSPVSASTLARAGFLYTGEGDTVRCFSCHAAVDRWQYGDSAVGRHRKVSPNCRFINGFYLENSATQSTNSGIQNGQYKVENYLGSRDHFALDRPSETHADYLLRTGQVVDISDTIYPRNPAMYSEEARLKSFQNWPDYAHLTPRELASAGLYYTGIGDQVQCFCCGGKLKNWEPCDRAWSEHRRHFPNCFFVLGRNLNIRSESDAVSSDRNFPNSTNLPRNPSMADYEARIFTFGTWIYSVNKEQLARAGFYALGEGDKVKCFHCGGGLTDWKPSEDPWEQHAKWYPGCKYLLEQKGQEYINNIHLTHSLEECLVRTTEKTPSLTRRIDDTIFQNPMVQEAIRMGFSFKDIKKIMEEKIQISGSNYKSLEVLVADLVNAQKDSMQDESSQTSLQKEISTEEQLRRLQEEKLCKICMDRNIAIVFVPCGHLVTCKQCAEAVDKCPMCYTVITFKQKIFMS

SMILES | z-score [1] | z-score [2] | z-score [3] | z-score [4] | z-score [5] | z-score [6] | z-score [7] | z-score [8] | z-score [9] | z-score [10] | z-score [11] | z-score [12] | z-score [13] | composite z-score [14] | z-score [15] | z-score [16] | z-score [17] | z-score [18] | z-score [19] | composite z-score [20]
COc1ccc(CCN2C(=O)[C@@]3(Cc4ccccc42)c2ccccc2C(=O)N(Cc2ccccc2OC)[C@H]3c2ccc(CO)cc2)cc1 | -0.391 | 0.677 | -0.264 | -1.98 | -0.996 | 0.0826 | 0.16 (inactive) | 0.718 | 0.464 | 0.271 (inactive) | -0.736 | -0.158 (inactive) | 0.289 (inactive) | -4.65 (inactive) | -0.0065 (inactive) | -1.16 (inactive) | 0.981 (inactive) | 0.339 (inactive) | 1.01 | -0.194
CCCCCCCCCCC(O)C1C=CC2C(=O)N(C)C(=O)C2N1Nc1ccc([N+](=O)[O-])cc1[N+](=O)[O-] (stereo not given) | -0.783 | -0.801 | -1.2 | -3.69 | -4.05 | 0.693 | -1.21 (inactive) | -0.935 | -1.8 | -0.283 (inactive) | -1.62 | 0.869 (inactive) | -1.64 (inactive) | -1.39 (inactive) | 0.695 (inactive) | 0.945 (inactive) | -1.26 (inactive) | -0.459 (inactive) | -1.67 | -0.0994
COc1ccc([Si](C)(C)[C@@H]2[C@@H](CC(=O)N(CCO)Cc3ccccc3)O[C@]3(C(=O)N(c4ccccc4)c4ccccc43)[C@H]2C)cc1 | -2.69 | 1.11 | -4.56 | -2.67 | -4.36 | -0.899 | 0.928 (inactive) | -1.08 | -2.3 | -1.94 (inactive) | -2.66 | -1.74 (inactive) | -5.11 (inactive) | 0.818 (inactive) | 1.26 (inactive) | 0.525 (inactive) | 1.21 (inactive) | 1.1 (inactive) | -5.53 | -0.112
C=CCOC(=O)[C@H]1[C@@H]2C(=O)O[C@@H](c3ccccc3)[C@@H](c3ccccc3)N2[C@@H](c2ccc(OCCOC(=O)[C@@H]3C[C@@H]4C(=O)N[C@@H](CCCCNC(C)=O)C(=O)N4[C@@H]3c3ccc(O)cc3)cc2)[C@]12C(=O)Nc1ccc(I)cc12 | -0.34 | 0.522 | -0.786 | -1.6 | -0.957 | -1.03 | 2.24 (inactive) | -0.744 | -0.888 | -0.389 (inactive) | -0.634 | 1.46 (inactive) | -1.77 (inactive) | 0.158 (inactive) | 1.55 (inactive) | 0.925 (inactive) | -0.508 (inactive) | -1.25 (inactive) | -0.533 | 0.026
CC(C)OC(=O)C=C1C[C@@H](c2ccc(C(F)(F)F)cc2)O[C@@H](c2ccc(C(F)(F)F)cc2)O1 | 0.944 | -0.168 | 0.114 | -2.49 | -1.51 | -0.393 | 0.958 (inactive) | -0.478 | -1.02 | 0.452 (inactive) | 0.54 | -5.34 (inactive) | 0.533 (inactive) | -1.4 (inactive) | 0.257 (inactive) | -1.93 (inactive) | 0.2 (inactive) | 1.41 (inactive) | 0.0779 | 0.371
C=C(/C(=C/C[C@H](OC(C)=O)c1ccccc1OCCO)c1cc(C(=O)OC)ccc1OC)C(C)C | -0.297 | 1.77 | -0.644 | -1.2 | -1.75 | 1.14 | 1.16 (inactive) | 0.0903 | 1.08 | 0.0515 (inactive) | -0.169 | -2.2 (inactive) | 0.121 (inactive) | -1.96 (inactive) | -0.529 (inactive) | -0.0703 (inactive) | -0.0536 (inactive) | -0.216 (inactive) | 0.0967 | 0.13
COC(=O)[C@@]1(Cc2ccccc2)[C@H]2c3cc(C(=O)N(C)C)n(CCc4ccc(O)c(OC)c4)c3C[C@H]2CN1C(=O)c1ccccc1 | 0.0634 | -0.121 | 0.343 | -1.32 | -0.0242 | -0.533 | -0.9 (inactive) | -0.665 | -0.241 | 0.641 (inactive) | 0.0393 | 0.483 (inactive) | -0.207 (inactive) | -0.487 (inactive) | 0.454 (inactive) | 0.194 (inactive) | -0.514 (inactive) | -0.253 (inactive) | 0.0379 | -0.0373
CCOC(=O)C1=C[C@@H](c2ccccc2)N(S(=O)(=O)c2ccc(C)cc2)[C@H]1c1ccccc1Cl | -0.968 | -0.426 | 0.0009 | -0.938 | -0.435 | 2.6 | 0.422 (inactive) | 1.01 | 0.38 | 1.09 (inactive) | -0.695 | 2.1 (inactive) | -0.898 (inactive) | 0.268 (inactive) | 0.244 (inactive) | 2.01 (inactive) | -0.581 (inactive) | -0.591 (inactive) | -1.88 | -0.136
CCOC(=O)C[C@H]1[C@H](OC(=O)Cc2ccc3c(c2)OCO3)[C@@H](NC(=O)Cc2ccc(OC)cc2)c2cc(OCCCO)ccc2N1C(=O)c1ccc2ccccc2n1 | 2.47 | 0.189 | 1.37 | 0.631 | -0.577 | 1.84 | 0.929 (inactive) | 0.628 | 0.819 | -0.23 (inactive) | -0.337 | -1.12 (inactive) | 0.853 (inactive) | -0.689 (inactive) | 0.82 (inactive) | -2.18 (inactive) | 2.3 (inactive) | 2.12 (inactive) | 0.0153 | 0.0526
